miR-122 inh = activators of miR-122 sensor in Huh7 cells | Huh7 psiCHECK-miR122 Renilla luciferase sensor, 48 h | activation, % at 12.5 µM | actives 0.14% (n = 340,000);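 active = mean activation of 30% or more, with every replicate also reaching 30%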;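 also: higher luciferase signal means stronger suppression of miR-122 activity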
A number is an active result; – = inactive. This is one part of a sample in which hits are shown more often than they occur.

SMILES	miR-122 inh
C/C=C/c1ccc2c(c1)O[C@H](CN(C)CCC)[C@H](C)CN([C@@H](C)CO)S2(=O)=O	–
Cc1ccc(C(=O)OCn2ncc(Cl)c(Cl)c2=O)cc1	74
Cc1cc(C(=O)Nc2cccc(O)c2)co1	36
COc1cccc(C#Cc2ccc3c(c2)O[C@@H](CN(C)C(C)=O)[C@@H](C)CN([C@@H](C)CO)S3(=O)=O)c1	–
COc1ccc(C(=O)N2C[C@@H]3[C@H](c4ccccc42)[C@H](CO)N3Cc2ccccc2Cl)cc1	–
C[C@@H]1CN([C@H](C)CO)C(=O)c2cc(C#Cc3ccccc3)cnc2O[C@H]1CN(C)C(=O)c1ccccn1	–
COc1cccc(C(=O)Nc2ccc3c(c2)C(=O)N(C)[C@@H]2CC[C@@H](CC(=O)N[C@H](C)c4ccccc4)O[C@@H]2CO3)c1	47
C[C@@H]1CN([C@@H](C)CO)S(=O)(=O)c2ccc(C#Cc3ccncc3)cc2O[C@H]1CN(C)C(=O)C1CCCCC1	–
C[C@@H]1CN([C@H](C)CO)S(=O)(=O)c2ccc(-c3ccc(F)cc3)cc2O[C@@H]1CN(C)C(=O)C1CCOCC1	–
C[C@H]1CN([C@@H](C)CO)S(=O)(=O)c2ccc(-c3ccccc3)cc2O[C@H]1CN(C)C(=O)CN(C)C	–
COCC(=O)Nc1ccc2c(c1)C(=O)N(C)[C@@H]1CC[C@H](CC(=O)N3CCc4ccccc4C3)O[C@H]1CO2	37
CN(C[C@@H]1[C@@H](c2ccccc2)[C@@H](CO)N1Cc1ccccn1)S(C)(=O)=O	–
C[C@@H]1CN([C@H](C)CO)S(=O)(=O)c2ccc(-c3ccncc3)cc2O[C@@H]1CN(C)C(=O)Nc1ccc(F)cc1	–
CCC(=O)N(C)C[C@@H]1Oc2ncc(-c3cccc(OC)c3)cc2C(=O)N([C@H](C)CO)C[C@H]1C	–
Cc1cc(C(=O)Nc2cccc3c2O[C@H](CN(C)Cc2ccc(C(=O)Nc4ccccc4N)cc2)[C@H](C)CN([C@@H](C)CO)C3=O)n(C)n1	–
Cc1ccc(C)c(S(=O)(=O)NC2CCS(=O)(=O)C2)c1 (stereo not drawn)	–
CN1C(=O)c2cc(NC(=O)NCc3ccccc3)ccc2OC[C@@H]2O[C@H](CC(=O)NCC3CCCCC3)CC[C@@H]21	–
C[C@H](CO)N1C[C@H](C)[C@@H](CN(C)Cc2ccccn2)Oc2cc(C#CC3CC3)ccc2S1(=O)=O	–
C[C@@H]1CN([C@H](C)CO)S(=O)(=O)c2ccc(C#Cc3ccncc3)cc2O[C@H]1CN(C)C(=O)c1ccncc1	–
C[C@H]1CN([C@@H](C)CO)C(=O)c2cc(-c3ccc(F)cc3)cnc2O[C@@H]1CN(C)CC1CCOCC1	–
Cc1ccccc1NC(=O)Nc1ccc2c(c1)C(=O)N(C)[C@H]1CC[C@@H](CC(=O)NCC3CC3)O[C@H]1CO2	–
OCc1ccc(-c2nn(Cc3ccccc3)c3ccccc23)o1	54
COc1cccc(-c2ccc3c(c2)O[C@@H](CN(C)Cc2cccnc2)[C@H](C)CN([C@@H](C)CO)S3(=O)=O)c1	–
CC(=O)N(C)C[C@H]1Oc2cc(C#CC3CCCCC3)ccc2S(=O)(=O)N([C@@H](C)CO)C[C@@H]1C	–
C[C@@H]1CN([C@@H](C)CO)C(=O)Cc2cc(NC(=O)Nc3cccc4ccccc34)ccc2O[C@@H]1CN(C)C(=O)NC1CCCCC1	–
SMILES	miR-122 inh
CCc1noc(C)c1C(=O)OCC(=O)c1ccc(NC(C)=O)cc1F	–
C[C@H]1CN([C@@H](C)CO)C(=O)Cc2cc(NC(=O)CCCCCC(=O)Nc3ccccc3N)ccc2O[C@@H]1CN(C)Cc1ccc(Oc2ccccc2)cc1	–
C[C@H](CO)N1C[C@H](C)[C@@H](CN(C)C(=O)CN(C)C)Oc2cc(C#CCC3CCCC3)ccc2S1(=O)=O	–
C[C@H](CO)N1C[C@H](C)[C@H](CN(C)C)Oc2ncc(-c3cccc(C#N)c3)cc2C1=O	–
COc1ccccc1NS(=O)(=O)c1cc(NC(=S)NCCN2CCOCC2)ccc1N1CCOCC1	–
C/C=C/c1ccc2c(c1)O[C@H](CN(C)C(=O)Nc1ccc(OC)cc1)[C@@H](C)CN([C@@H](C)CO)S2(=O)=O	–
O=C(CN(C1CCCCC1)S(=O)(=O)c1ccc(Cl)cc1)NCc1cccnc1	–
CCN1CCN(Cc2ccc(NC(=O)c3ccc(C)c(NC(=O)c4c[nH]c5cc(C(F)(F)F)ccc5c4=O)c3)cc2C(F)(F)F)CC1	32.8
C[C@@H]1CN([C@@H](C)CO)C(=O)c2cc(C#CCc3ccccc3)cnc2O[C@H]1CN(C)Cc1ccccn1	–
CCCc1ccc(S(=O)(=O)NCCc2ccncc2)cc1	36
COC(=O)c1c(N)nc(C)n1-c1ccc(OC)cc1	33.8
C[C@H]1CN([C@@H](C)CO)S(=O)(=O)c2ccc(C#Cc3ccncc3)cc2O[C@@H]1CN(C)C(=O)c1ccncc1	–
CCCC#Cc1ccc2c(c1)O[C@H](CN(C)C(=O)CC)[C@@H](C)CN([C@@H](C)CO)S2(=O)=O	–
C[C@H]1CN([C@@H](C)CO)S(=O)(=O)c2ccc(C#Cc3ccc(F)cc3)cc2O[C@@H]1CN(C)S(C)(=O)=O	–
Cc1ccc(-c2cnc3c(c2)C(=O)N([C@H](C)CO)C[C@H](C)[C@@H](CN(C)C(=O)Cc2cccnc2)O3)cc1	–
CC(C)CC#Cc1ccc2c(c1)O[C@@H](CN(C)C(=O)c1ccccc1)[C@@H](C)CN([C@@H](C)CO)S2(=O)=O	–
C[C@@H]1CN([C@@H](C)CO)C(=O)c2cc(C#CCC3CCCC3)cnc2O[C@@H]1CN(C)Cc1ccccn1	–
CCCNC(=O)N(C)C[C@H]1Oc2ncc(/C=C/c3ccccc3)cc2C(=O)N([C@H](C)CO)C[C@H]1C	–
C[C@H](CO)N1C[C@H](C)[C@@H](CN(C)CC2CCCCC2)OCCCC[C@H](C)Oc2ccc(NC(=O)Nc3cccc4ccccc34)cc2C1=O	34.0
CC(=O)N(C)C[C@H]1Oc2cc(C#Cc3ccc(F)cc3)ccc2S(=O)(=O)N([C@H](C)CO)C[C@H]1C	37
COc1ccccc1N1CCN(C(=O)c2ccc(Cn3c(=O)[nH]c4ccsc4c3=O)cc2)CC1	–
C[C@H](CO)N1C[C@H](C)[C@@H](CN(C)C(=O)c2ccncc2)Oc2ncc(/C=C/c3ccccc3)cc2C1=O	–
S=C(NCc1ccncc1)Nc1cc(Cl)cc(Cl)c1	–
C[C@H](CO)N1C[C@H](C)[C@@H](CN(C)C)Oc2cc(-c3ccc(C(=O)N(C)C)cc3)ccc2S1(=O)=O	–
C[C@@H]1CN([C@H](C)CO)C(=O)c2cc(/C=C/c3ccccc3)cnc2O[C@H]1CN(C)Cc1cccc(C(=O)O)c1	–
SMILES	miR-122 inh
CSc1cccc(NS(=O)(=O)c2ccccc2)c1	35.5
C[C@H](O)C#Cc1ccc2c(c1)O[C@@H](CN(C)C(=O)c1ccncc1)[C@@H](C)CN([C@H](C)CO)S2(=O)=O	–
CCCN1C[C@H](C)[C@@H](OC)CN(C)C(=O)c2ccc(NC(=O)COC)cc2OC[C@H]1C	–
C[C@@H]1CN([C@@H](C)CO)C(=O)c2cccc(NC(=O)Nc3ccccc3)c2O[C@@H]1CN(C)Cc1ccc(C(=O)Nc2ccccc2N)cc1	–
COc1ccc(S(=O)(=O)Nc2ccc3c(c2)C(=O)N([C@H](C)CO)C[C@@H](C)[C@@H](CN(C)S(=O)(=O)c2ccc(C)cc2)O3)cc1	–
C[C@@H]1CN([C@H](C)CO)S(=O)(=O)c2ccc(C#CC(C)(C)O)cc2O[C@H]1CN(C)C(=O)C1CCC1	–
C[C@H]1CN([C@@H](C)CO)S(=O)(=O)c2ccc(C#Cc3ccccc3F)cc2O[C@H]1CN(C)C(=O)Cc1ccccc1	–
Cc1ccc(C(=O)N/N=C\c2ccc[nH]2)cc1[N+](=O)[O-]	69.0
C[C@@H]1CN([C@H](C)CO)C(=O)c2cc(C3=CCCCC3)cnc2O[C@H]1CN(C)CC1CCOCC1	–
